About 8,600 (12%) of roughly 69,000 compounds showed an effect of 50% or more. The entries come from a sample that favours strong results as a whole.

In this assay the test system is Plasmodium berghei. Kind of assay: Screen against P. berghei liver stage (PbLuc), transformed with Luciferase, at 10uM. The conditions noted are these: tested at 10 uM. It is filed as functional, HepG2.
`Cn1cccc1C(=O)N1CCC2(CC1)CC(N1CCOCC1)C2`: the INHIBITION is given as -23.3%.
Next, `CCN(CC1CN(Cc2nccn2CC)CCO1)c1cccnn1` (configuration not stated): 41.4%; `O=C(c1cnccn1)N1C[C@@H]2CN(Cc3cccnc3)CCO[C@@H]2C1`: 22.5%; `O=C1NCCc2c1sc1ccc(C(=O)N3CC[C@H](CO)[C@H](O)C3)cc21`: 12.1%.
Next, `CC(C)[C@H]1CN(Cc2ccccn2)C[C@@H]1NC(=O)CCS(C)(=O)=O`: 28.2%; `CCc1nc(CNc2cc(Cl)ccc2OCC2CCCO2)no1` (configuration not stated): 93.1%.
In the case of `Cc1ccccc1C1CN(c2cnn(C)c(=O)c2Cl)CCO1` (configuration not stated), the INHIBITION is listed as -3.35%.
The figure for `CCCS(=O)(=O)N1CC(=O)N(Cc2ccccc2OC)CC(O)C1` (configuration not stated) is 41.1%.
Next, `O=C1NCC2(CCCN(Cc3ccncc3)C2)Oc2ccccc21` (configuration not stated): 36.4%.
The figure for `Cc1nc([C@H]2C[C@@H]3CCN(Cc4ccc5c(c4)OCO5)C[C@H]3O2)no1` is 59.3%; for `CN(CCc1ccccc1)Cc1c(C2CC2)[nH]c2ncccc12` it is 14.185%.
With `COCCN1C[C@@H]2CN(c3ncc(F)cn3)C[C@@H]2C1=O`, the INHIBITION is 53.4%.
Take `CC(C)=CCC1(CO)CCCN(Cc2nccs2)C1` (configuration not stated): the INHIBITION is -21.1%.
Next, `COc1ccc(-n2cc3nc(N)[nH]cc-3c2=O)cc1`: 28.4%; `Cc1ccc(CNS(=O)(=O)C=c2[nH]c(=O)n3cccc3c2=O)cc1`: 0%; `CC(C)Nc1nc2c(cc1C(=O)N(C)C)CCNCC2`: -3.83%.
With `O=C(Cc1c(F)cccc1Cl)N1CCC(Nc2cccnn2)CC1`, the INHIBITION is given as -8.225%.
The figure for `Cc1cc(CNC(=O)CN2CCCC(Cn3cncn3)C2)ccc1F` (configuration not stated) is 25.6%; for `NCCn1nc(C2CCN(Cc3ccccc3)C2)c2nccnc21` (configuration not stated) it is 60.5%.
`CO[C@H]1CN(Cc2ccccc2F)C[C@@]12CCCO2`: the INHIBITION is given as 5.56%.
The figure for `C=c1occc1=C1NC(c2cccc(CN3CCOCC3)c2)=NO1` is -2.69%.
As to `COc1ccc(NC(=O)CN2CCS(=O)(=O)CC2)cn1`, the INHIBITION is -2.55%.
Next, `Cn1ncc(NC(=O)c2noc3c2CCCC3)c1C(N)=O`: 2.6%.
Next, `CC(Nc1cccc2c1OCCO2)C(=O)Nc1ccc(Cl)cc1` (configuration not stated): -10.3%.
Consider `Cc1cc(C(=O)Nc2cccn(Cc3ccccc3)c2=O)no1`, for which the INHIBITION turned out to be -85.8%.
As for `N#CCCN(C(=O)CN1CCCC1c1ccsc1)c1ccccc1` (configuration not stated), the INHIBITION is on record as -2.95%.
The figure for `O=C1N(Cc2ccc(Cl)cc2)CCC12CCCNC2` (configuration not stated) is 3.81%; for `c1ccc(CCCN2CCN(c3ccc4nncn4n3)CC2)cc1` it is 74.7%; for `COc1ccc2c(c1)CN(Cc1ccco1)C(=O)CCN2` it is 17.7%.
Turning to `CCNC(=O)N1CCC(NC(=O)NCCc2ccc(C)cc2C)C1` (configuration not stated), the INHIBITION was found to be 51.7%.
Next, `CNc1cccc(C2CCCN(C(=O)c3ccncc3)C2)n1` (configuration not stated): 42.1%.
On to `Cn1cc(CN2CCC(F)(F)C3(CCN(c4ccccn4)C3)C2)cn1` (configuration not stated), for which the INHIBITION is reported as 0.618%.
Next, `COc1ccccc1NC(=O)c1cc2c([nH]c1=O)CCCC2=O`: -15.9%; `CCOc1ncccc1NC(=O)N1CCN(c2cccc(C)c2C)CC1`: 90.4%; `O=C(c1ccc(O)nc1)N1CCC(Nc2cccnn2)CC1`: 29.4%.
Next, `NC(=O)NC(CC(=O)N1CCc2sccc2C1)c1ccccc1F` (configuration not stated): 3.3%; `COCC(=O)NCC1(COc2cccnc2)C[C@@H](O)[C@@H](O)C1` (some centres not stated): 57.4%; `Cc1cc2n(n1)CC(CNCc1cnn(C)c1)CN2` (configuration not stated): 33.7%.
As to `CC(C)N(C)S(=O)(=O)N(C)Cc1ccc2c(c1)OCO2`, the INHIBITION is listed as 54.3%.
Take `CC1Cc2ccccc2N1Cc1occc1C(=O)NCC(=O)N(C)C` (configuration not stated): the INHIBITION stood at 53.9%.
In the case of `CCCc1noc(CN2CCN(CCO)CC2)n1`, the INHIBITION is 9.015%.
The figure for `COCCCNC(=O)c1cc(OC)c2ccoc2c1` is -25.7%; for `O=C1CCC(C(=O)N2CCOC(Cc3cccc4ccccc34)C2)=NN1` (configuration not stated) it is 53.7%.
The figure for `Cc1cnc(CN2CCN(c3ccnc(-c4ccccc4)n3)CC2)cn1` is 47.2%.
The figure for `N#Cc1cc(NC(=O)c2cc[nH]n2)ccc1N1CCC(O)CC1` is 9.65%.
Consider `CC(=O)N1CCC2(CCN(C(=O)c3cccc(C(F)(F)F)c3)CC2)C1`, for which the INHIBITION is given as 63.7%.
Next, `Cc1nc(C)n(C2CCCN(C(=O)c3cc(C4CC4)on3)C2)n1` (configuration not stated): 29.2%; `O=C(C1CCOCC1)N1C[C@H]2CC(OCc3ccccc3)C[C@H]2C1` (some centres not stated): -25.3%.
Next, `CN(Cc1nc(CS(C)(=O)=O)no1)c1ccccc1`: 19.7%; `COCC(=O)N1CCC2(CC1)CC(COC)N(c1ncccn1)C2` (configuration not stated): -6.23%; `CCCc1nnc2sc(C3CCS(=O)(=O)CC3)nn12`: 33%.
Next, `Cc1noc(C2CCN(C(=O)CCCNc3ncccn3)CC2)n1`: 18.4%; `CC(c1ccccc1)N(C)C(=O)CN1CCCc2cccc(F)c21` (configuration not stated): 51.1%; `O=C1CCC2(CCC(NC3CCOC3)CC2)N1Cc1ccccc1` (configuration not stated): -17.1%.
For `COCCC(=O)N1C[C@H](C(C)C)[C@@H](N(C)C)C1`, the INHIBITION was determined as 19.4%.
The figure for `Cc1nc2c(c(NCC(c3cccnc3)N3CCOCC3)n1)CCNC2` (configuration not stated) is 18.2%; for `Cn1nc2c(c1NC(=O)c1ccc(C3CCCN3C3CCC3)s1)CCC2` (configuration not stated) it is 15.4%; for `Cn1c(SCC(N)=O)nnc1-c1csc2c1CCCC2` it is -21.8%.
Regarding `CN(C(=O)CCN1CCCC1=O)c1cc(C#N)c2ccccc2n1`, the INHIBITION came to 31.2%.
The figure for `O=C1CC2(CCN(Cc3ccc(C(F)(F)F)nc3)CC2)CN1` is 16.43%; for `Cc1ccc(CN2Cc3nccn3CC(CN(C)C)C2)s1` (configuration not stated) it is 64.9%; for `O=C1N(Cc2ccncc2)CCC12CCCN(c1ncc(F)cn1)C2` (configuration not stated) it is 39.5%.
Regarding `CC(C)(C)c1ccc(OCC(=O)O)c(CN2C[C@H]3CC(O)C[C@H]3C2)c1` (some centres not stated), the INHIBITION was determined as 40.55%.
Regarding `CN1C[C@@H]2COC[C@]2(C(=O)NCc2cccs2)C1`, the INHIBITION is 4.02%.
Next, `CNC(=O)c1cc(C)ccc1NCc1cn2cc(C)ccc2n1`: 29.6%; `Cn1cnc2c1C(COCC1CCOCC1)CN(C(=O)c1ccoc1)C2` (configuration not stated): 40.4%; `O=C(NCc1ccccn1)c1cnc(C2CCCN2)cn1` (configuration not stated): 18.3%.
Next, `CNc1cnc(CC2COCCN(CCOc3ccccc3)C2)cn1` (configuration not stated): 39.7%.
Next, `O=C(c1cccc(Cn2ccnc2)c1)N1CCCC(n2cccn2)C1` (configuration not stated): 56.55%.
On to `CC(=O)CN1CC2(CCNCC2)COc2ccccc2S1(=O)=O`, for which the INHIBITION is on record as 26.3%.
The figure for `Cc1nnc2n1CCN(Cc1csc(CC(=O)N(C)C)n1)C2` is 16.7%.
Take `COCCN(CCOC)c1nc2c(s1)c(C)nn2C`: the INHIBITION stood at 65.6%.
Next, `COC(=O)NCC(=O)N1CCc2cc(Cl)cc(Cl)c2C1`: -10.9%.
Next, `CCn1nc(C)c2nnn(CC(=O)Nc3ccccc3F)c(=O)c21`: 40.8%; `NC(=O)NC(=O)CCN1CCC(C(=O)c2cc(F)ccc2F)CC1`: 40.5%; `NC(=O)CCc1cccc(C2CCNCC2)n1`: 6.26%.
Next, `CCS(=O)(=O)N1C[C@@H](O)[C@H](Oc2cccc(F)c2)C1`: -18.8%.
On to `Cc1cnc(NC2CCN(CC(=O)Nc3ccccc3)CC2)nc1C`, for which the INHIBITION is on record as 14.8%.
In the case of `CSCC[C@H](NC(=O)N1CCC(Cc2ccccc2)CC1)C(=O)O`, the INHIBITION is recorded as 20%.
As for `CCCc1cc(NCc2cc(C)on2)n2nccc2n1`, the INHIBITION is 23.8%.
Next, `Nc1nccc(C2CCN(c3cnccn3)C2)n1` (configuration not stated): 30.5%.
The figure for `C[C@H]1CN(C(=O)c2cccnc2)C[C@@]12CCN(CCN1CCCC1)C2=O` is 23.6%; for `Cc1ncc(-c2ccncc2)c(C2CCN(C(=O)c3ccno3)CC2)n1` it is 24.05%; for `O=C1CC(c2ccccc2)c2cnn(C3CCCC3)c2N1` (configuration not stated) it is 68%.
Next, `CN1CCN(c2nc(-c3cnn(C)c3)cs2)CC1`: -1.45%.
Regarding `O=C(Nc1nc2c(s1)CNCC2)NC1CCCC1`, the INHIBITION is on record as 44.5%.
As to `CC(CCCC(C)(C)O)Nc1ccc(-c2nccn2C)nn1` (configuration not stated), the INHIBITION stood at 60.4%.
With `CC(C)OCCOCc1cccc(NC(=O)NCC(=O)N(C)C)c1`, the INHIBITION was 44.4%.
The figure for `NC(=O)CSc1ccccc1NCc1nc(Cc2ccccc2)no1` is -75.4%.
For the compound `Cn1nccc1C1CCN(Cc2csc(-c3ncccn3)n2)CC1`, the INHIBITION was found to be 11.1%.
The figure for `Cc1ccc(-c2nc(CNC3CCc4ncnn4C3)no2)cc1` (configuration not stated) is 0.411%; for `Cc1cnc(N2CCc3c(CNc4ccnc(C)n4)cncc3C2)nc1` it is 94.6%.
As for `Cc1nc(CN2CCCC2c2nc(C(C)C)no2)cs1` (configuration not stated), the INHIBITION was 36.8%.
Next, `COc1ccc(CCNC(=O)NCc2cccc(C(N)=O)c2)cc1OC`: 37.4%; `NC(=O)Cn1ccnc1C1CCCN(Cc2ccccc2OC(F)F)C1` (configuration not stated): 46.4%; `COc1cc(C)sc1C(=O)NCCC(=O)N(C)c1ccccc1`: 78.2%.
As for `COCC1CC2(CCN(Cc3ccoc3)CC2)CN1C(C)C` (configuration not stated), the INHIBITION was -1.26%.
The figure for `CC(=O)N1CCC2(CC1)CC(N1CCOCC1)c1ccc(C)cc12` (configuration not stated) is -39.2%; for `O=C(NCc1cc(-c2ccccc2)no1)NCC1CCCO1` (configuration not stated) it is 1.06%.
Next, `O=C(CC1CCc2ccccc21)N1CCC(O)(c2cccnc2)CC1` (configuration not stated): 6.83%; `CN1CCN(CC2CC2)C(=O)c2cnc(N3CCCCC3)nc21`: 7.64%.
The figure for `CCN1CCC(CNC(=O)C2(c3cccc(C)c3)CCCCC2)CC1` is -3.2%.
Regarding `CNc1ccc(C2CN(c3nc(C)cc(C)n3)CCO2)nc1` (configuration not stated), the INHIBITION turned out to be -7.9%.
Next, `CC(C)OCc1ccc(CNc2cncc(-n3cccn3)n2)cc1`: 80.6%; `Cc1ccc2c(c1)C(NC(=O)N(C)C)CC21CCN(C)CC1` (configuration not stated): -24.1%.
Regarding `COc1ccccc1C1(CNc2snc(Cl)c2C#N)CCCC1`, the INHIBITION stood at 80.2%.
The figure for `CCS(=O)(=O)N1CCCC2(CCCN2Cc2cccc(F)c2)C1` (configuration not stated) is -22.1%.

The record behind these values is ChEMBL document CHEMBL4513216, “Probing the Open Global Health Chemical Diversity Library for Multistage-Active Starting Points for Next-Generation Antimalarials” (ACS Infect Dis, 2020).
